# Source: PubChem BioAssay AID651791 (National Center for Advancing Translational Sciences (NCATS), 2012)
# Inconclusive results are not listed. Activity calls are given as the source filed them. The call rests on the fitted dose curve; in most records, active means well fitted inhibition curve with a large enough effect; inconclusive means small, poorly fitted or top-dose-only effect; inactive means no such curve, though single readings can be large or run the other way.
# Assay: InCell qHTS Assay for Inhibitors of the mTORC1 Signaling Pathway in MEF (Tsc2-/-, p53-/-) Cells: Hit Validation;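 further: phospho-S6 Ser235/236 signal normalized to propidium iodide cell count per well; nearly all actives have a fitted effect of over 75% in size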
# Settings: phospho-rpS6 immunofluorescence, 24 h; activity change, negative = inhibition: at 38.3 µM (top of the series)
# Potency means the concentration at half of the fitted maximal effect.
Structure (SMILES),"activity change, negative = inhibition [%]",Potency
O=C1c2[nH]nc(-c3ccccc3O)c2C(c2ccc(Cl)cc2)N1CCc1ccccc1 (configuration not stated),-21.4,
Cc1ccccc1Oc1nc2ccccn2c(=O)c1/C=C(\C#N)c1nc2ccccc2[nH]1,-100,
COC(=O)c1cc2sc(C)cc2n1Cc1ccccc1,-100,
CCCCC1CCC(C(=O)N2CC(=O)Nc3ccc(Cl)cc3C2c2ccc(F)cc2)CC1 (configuration not stated),-100,
CCc1ccccc1NC(=O)CSCc1cnn(-c2ccccc2)c1-n1cccc1,-100,
COc1cc(NC(=O)CSc2ccc(-c3ccccn3)nn2)cc(OC)c1,-100,
Cc1nn(CCCC(=O)NCc2cccc(Cl)c2)c(=O)c2c1sc1ccccc12,-100,
COC(=O)c1ccccc1NC(=O)Cn1c(=O)n(-c2ccc(C)cc2)c(=O)c2ccccc21,-18.6,
CCCCN(C)C(=O)CSc1c2c(nc3ccc(Cl)cc13)CCCC2,-100,
O=C(NCc1ccc(Cl)cc1)C(=O)NCC(c1cccs1)S(=O)(=O)c1ccc(Cl)cc1 (configuration not stated),-100,
CC(C)(C)c1ccc(C2NC(=O)c3n[nH]c(-c4cccs4)c32)cc1 (configuration not stated),-100,
CCCCS(=O)(=O)c1oc(-c2ccc(F)cc2)nc1S(=O)(=O)c1ccccc1,,2.07 µM (active)
CC1=Nc2cc(C(=O)NC3CCCC3)ccc2Sc2ccc(Cl)cc21,-100,
CCn1c(CN2CCC(C)CC2)nc2cc(NC(=O)c3ccccc3[N+](=O)[O-])ccc21,-100,
CCOC(=O)N1CCN(Cc2nc3cc(NC(=O)CC(C)C)ccc3n2C(C)C)CC1,-100,
COc1ccc(CN2CCN(c3ncnc4sc5c(c34)CCCC5)CC2)cc1F,-100,
CC(=O)C1=C(c2ccc(Cl)c(Cl)c2)N(C(C)=O)n2c(C)nnc2S1,,7.36 µM (active)
CCN(CC)Cc1c(NC(=O)c2ccc(OC)cc2)sc2c1CCCC2,1.72,
CCOC(=O)c1ccc(NC(=O)c2nc(S(=O)(=O)Cc3ccccc3)ncc2Cl)cc1,,4.14 µM (active)

Structure (SMILES),"activity change, negative = inhibition [%]",Potency
COc1ccc(OC)c(NC2=C(c3ccccc3)C(=O)c3ccccc32)c1,-9.58,
Cc1ccc(-c2nnc(Nc3ccc(O)cc3)c3ccccc23)cc1S(=O)(=O)N1CCCCC1,-100,
CCC1CCc2nc3sc(C(=O)Nc4cccc(F)c4)c(N)c3cc2C1 (configuration not stated),-100,
Cc1cc(NCc2ccc(Cl)cc2)n2cnnc2n1,-100,
CCCN1C(=O)C(Cc2nc3ccccc3c(=O)n2CC)c2ccccc21 (configuration not stated),-100,
COc1ccc(CCNC(=O)c2ccc3c(c2)N(Cc2ccccc2)CCS3)cc1OC,-100,
CCOC(=O)N1CCN(Cc2nc3cc(NC(C)=O)ccc3n2C(C)C)CC1,-100,
COc1cc(OC)c(NS(=O)(=O)c2ccc3c(c2)CCCN3C(C)=O)cc1Cl,-100,
Cc1ccc(C(C)C)c(OCC(=O)Nc2cc(-c3nc4ccccc4[nH]3)ccc2C)c1,-100,
Cc1ccc(NC(=O)c2c(C)oc3ccc(O)c(CN(C)Cc4ccccc4)c23)c(C)c1,-100,
CC(=O)N1CCCc2cc(S(=O)(=O)N(Cc3ccccc3)C(C)C)ccc21,-100,
CCOC(=O)c1c(NC(=O)c2ccc(S(=O)(=O)N(C)C)cc2)sc2c1CCN(C)C2,-26.7,
N#Cc1ccc(-c2cccs2)nc1SCc1c(F)cccc1Cl,-16.8,
CCNc1nc2c(c(=O)[nH]c(=O)n2C)n1CC(O)COc1ccc(Cl)cc1Cl (configuration not stated),-100,
CCCCN1C(=O)C(O)(CC(=O)c2ccc(C(C)(C)C)cc2)c2ccccc21 (configuration not stated),-28.2,
O=c1c(-c2cc(-c3ccc(F)cc3)nc3c2COc2ccc(Cl)cc2-3)coc2ccc(F)cc12,-100,
O=C(NCC(c1cccs1)S(=O)(=O)c1cccs1)c1ccccc1 (configuration not stated),-100,
COc1ccc(N(C)C(=O)c2cc(S(=O)(=O)N3CCc4ccccc43)cn2C)c(OC)c1,-100,
